In PubChem BioAssay:
The source made the active and inactive calls.

Legend:
[1] = E. coli DRC41 culture turbidity changes, primary screen, E. coli filamentation inducer project, strain DRC41, OD650, 48 h (AID 1152);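 also: E. coli MC1000 strain DRC41 lacking acrAB efflux pump and sulA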; conditions: E. coli DRC41 (acrAB sulA), higher = more signal, called active from +8 up or from −8 down
[2] = small-molecule binders of probe aLefty1, primary screen, biochemical, small-molecule microarray, 635/667 nm fluorescence (AID 1153); conditions: higher = more signal;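 also: score merges spot fluorescence with signal-to-noise ratio from the scanned slide images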
[3] = PSAC antagonists in infected red cells, primary screen, cell-based, P. falciparum Indochina, OD700, 1 h (AID 1154); conditions: P. falciparum Indochina infected RBC osmotic lysis, higher = more signal, called active from +8 up or from −8 down
[4] = PSAC antagonists in infected red cells, primary screen, cell-based, P. falciparum Indochina, OD700, 2 h (AID 1155);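 also: lysis reports solute entry through the parasite surface anion channel PSAC; channel blockers reduce lysis of infected cells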; conditions: P. falciparum Indochina infected erythrocytes, osmotic lysis OD700; higher = more signal, called active from +8 up or from −8 down
[5] = osmotic lysis modulators in infected erythrocytes, primary screen, PSAC antagonist project, cell-based, P. falciparum Indochina, OD700, 3 h (AID 1156); conditions: higher = more signal, called active from +8 up or from −8 down
[6] = PSAC antagonists in infected red cells, primary screen, cell-based, P. falciparum Indochina, OD700, 18 h (AID 1157); conditions: P. falciparum Indochina infected erythrocytes, osmotic lysis OD700, 18 h; higher = more signal, called active from +8 up or from −8 down
[7] = modulators of S6 phosphorylation in cells, primary screen, cell-based, A549, cytoblot, luminescence, serum-stimulated (AID 1158); conditions: A549 phospho-S6 cytoblot, 5 h, higher = more signal;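 also: serum-stimulated A549 lung adenocarcinoma cells; signal is phosphorylated S6 detected by cytoblot immunostaining with HRP secondary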
[8] = target: NADPH oxidase 2 (Homo sapiens) (UniProt P04839); assay: NOX2-dependent H2O2 signal modulators, primary screen, NOX inhibitor project, cell-based, HEK293-NOX2, PMA-stimulated, Amplex Red fluorescence (AID 1159); conditions: 45 min, higher = more signal, called active from +8 up or from −8 down; also: test concentration not given here
[9] = target: NADPH oxidase 4 (Homo sapiens) (UniProt Q9NPH5); assay: NOX4-dependent H2O2 signal modulators, primary screen, NOX inhibitor project, cell-based, HEK293-NOX4, tetracycline-induced, Amplex Red fluorescence (AID 1160); conditions: 45 min, higher = more signal, called active from +8 up or from −8 down
[10] = target: NADPH oxidase 5 (Homo sapiens) (UniProt Q96PH1); assay: NOX5-dependent H2O2 signal modulators, primary screen, NOX inhibitor project, cell-based, HEK293-NOX5, Amplex Red fluorescence (AID 1161); conditions: HEK293-NOX5, ionomycin, 45 min, higher = more signal
[11] = A549 cell viability effects, profiling panel, calcein-AM fluorescence, 48 h, basal (AID 1162); conditions: higher = more signal; also: test concentration not given here
[12] = adipocyte viability effects, profiling panel, cell-based, 3T3-L1 adipocytes, calcein-AM fluorescence, 48 h, basal (AID 1163); conditions: 3T3-L1 adipocytes viability, higher = more signal; also: test concentration not given here
[13] = HepG2 cell viability effects, profiling panel, calcein-AM fluorescence, 48 h, basal (AID 1164); conditions: higher = more signal; also: test concentration not given here
[14] = MM1S cell viability effects, profiling panel, calcein-AM fluorescence, 48 h, basal (AID 1165); conditions: higher = more signal;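 also: viability of MM1S multiple myeloma cells under basal unstimulated conditions; test concentration not given here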
[15] = basal RPMI8226 viability, no added stimulus, profiling panel, cell-based, calcein-AM fluorescence, 48 h, PK04 Diversity Set (AID 1166); conditions: RPMI8226 myeloma viability, higher = more signal;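 also: cells grown under basal conditions without added stimulus; test concentration not given here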
[16] = basal HepG2 mitochondrial membrane potential changes, profiling panel, cell-based, JC-1 fluorescence, 24 h, 100 nL compound (AID 1167); conditions: higher = more signal; also: test concentration not given here
[17] = basal 3T3-L1 adipocyte mitochondrial potential changes, profiling panel, cell-based, JC-1 fluorescence, 3T3-L1 adipocytes, 24 h, 100 nL compound (AID 1168); conditions: JC-1 mitochondrial fluorescence, higher = more signal, called active from +8 up or from −8 down; also: test concentration not given here
[18] = basal RPMI8226 mitochondrial membrane potential changes, profiling panel, cell-based, JC-1 fluorescence, 24 h, 100 nL compound (AID 1169); conditions: RPMI8226 myeloma, JC-1 mitochondrial potential fluorescence, higher = more signal; also: test concentration not given here
[19] = basal MM1S mitochondrial membrane potential changes, profiling panel, cell-based, JC-1 fluorescence, 24 h, 100 nL compound (AID 1170); conditions: higher = more signal; also: test concentration not given here
[20] = A549 lung cancer cell viability effects, profiling panel, resazurin fluorescence, 24 h, PK04 Diversity Set (AID 1171); conditions: higher = more signal, called active from +8 up or from −8 down; also: test concentration not given here

Chain of NADPH oxidase 4 (Homo sapiens) (Q9NPH5 whole entry, looked up): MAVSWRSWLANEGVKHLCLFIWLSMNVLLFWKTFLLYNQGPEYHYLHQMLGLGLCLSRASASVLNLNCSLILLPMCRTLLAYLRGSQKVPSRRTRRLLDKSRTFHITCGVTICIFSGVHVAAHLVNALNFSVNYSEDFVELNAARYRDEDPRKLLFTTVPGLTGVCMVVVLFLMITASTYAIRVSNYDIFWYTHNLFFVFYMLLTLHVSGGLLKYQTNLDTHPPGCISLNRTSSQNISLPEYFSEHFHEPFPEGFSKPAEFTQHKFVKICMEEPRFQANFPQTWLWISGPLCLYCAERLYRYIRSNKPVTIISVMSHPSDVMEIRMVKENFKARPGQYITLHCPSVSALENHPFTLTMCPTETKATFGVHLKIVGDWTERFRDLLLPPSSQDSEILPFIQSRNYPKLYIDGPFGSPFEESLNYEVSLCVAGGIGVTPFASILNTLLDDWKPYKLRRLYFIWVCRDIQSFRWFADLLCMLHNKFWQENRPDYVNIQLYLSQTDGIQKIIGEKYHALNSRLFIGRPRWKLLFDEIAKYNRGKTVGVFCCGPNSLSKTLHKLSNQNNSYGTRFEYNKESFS
Chain of NADPH oxidase 2 (Homo sapiens) (P04839 whole entry, looked up): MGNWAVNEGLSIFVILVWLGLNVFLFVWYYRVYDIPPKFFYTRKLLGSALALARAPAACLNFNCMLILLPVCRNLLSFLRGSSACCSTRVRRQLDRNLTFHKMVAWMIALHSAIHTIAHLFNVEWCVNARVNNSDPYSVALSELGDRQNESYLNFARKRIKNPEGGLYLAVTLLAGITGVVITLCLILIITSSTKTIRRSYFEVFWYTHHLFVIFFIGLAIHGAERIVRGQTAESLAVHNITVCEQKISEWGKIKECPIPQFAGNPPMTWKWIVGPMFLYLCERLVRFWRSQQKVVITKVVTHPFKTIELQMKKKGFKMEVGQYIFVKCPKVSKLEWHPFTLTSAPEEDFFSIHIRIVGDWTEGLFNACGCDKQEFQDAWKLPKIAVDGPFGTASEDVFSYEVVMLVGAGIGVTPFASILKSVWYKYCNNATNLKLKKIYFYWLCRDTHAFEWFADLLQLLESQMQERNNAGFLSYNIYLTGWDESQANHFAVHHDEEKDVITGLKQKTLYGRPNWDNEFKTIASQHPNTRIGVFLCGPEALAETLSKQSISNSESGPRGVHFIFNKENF
Chain of NADPH oxidase 5 (Homo sapiens) (Q96PH1 whole entry, looked up): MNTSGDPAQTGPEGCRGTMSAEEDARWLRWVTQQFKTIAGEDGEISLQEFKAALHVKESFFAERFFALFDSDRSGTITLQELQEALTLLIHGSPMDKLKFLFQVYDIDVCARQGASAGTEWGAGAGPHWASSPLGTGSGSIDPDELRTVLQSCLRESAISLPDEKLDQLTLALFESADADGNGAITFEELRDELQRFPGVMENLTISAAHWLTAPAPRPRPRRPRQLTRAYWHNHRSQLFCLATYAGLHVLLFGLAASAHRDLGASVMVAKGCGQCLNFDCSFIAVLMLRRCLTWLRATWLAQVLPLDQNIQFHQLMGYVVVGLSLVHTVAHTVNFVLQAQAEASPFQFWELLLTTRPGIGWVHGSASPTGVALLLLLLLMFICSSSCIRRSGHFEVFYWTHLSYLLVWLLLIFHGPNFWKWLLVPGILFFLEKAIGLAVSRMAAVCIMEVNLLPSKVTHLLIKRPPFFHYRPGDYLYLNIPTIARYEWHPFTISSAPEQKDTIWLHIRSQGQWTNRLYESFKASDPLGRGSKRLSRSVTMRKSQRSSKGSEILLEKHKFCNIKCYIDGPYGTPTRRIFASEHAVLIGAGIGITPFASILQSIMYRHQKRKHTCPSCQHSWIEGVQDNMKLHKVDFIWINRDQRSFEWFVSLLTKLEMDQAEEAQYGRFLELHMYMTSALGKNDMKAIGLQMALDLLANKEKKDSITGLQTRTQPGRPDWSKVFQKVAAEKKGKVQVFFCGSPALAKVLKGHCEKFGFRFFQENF

Compound: [N-]=[N+]=NCc1ccccc1C[C@]1(C(=O)N2CCOCC2)N=C(c2ccc(OCCCO)cc2)O[C@H]1c1ccccc1N=[N+]=[N-]
- z-score [1]: 0.97 (inactive)
- composite z-score [2]: 0.043
- z-score [3]: 30 (active)
- z-score [4]: 25.3 (active)
- z-score [5]: 2.34 (inactive)
- z-score [6]: 1.92 (inactive)
- z-score [7]: 1.73
- z-score [8]: -6.05 (inactive)
- z-score [9]: -2.96 (inactive)
- z-score [10]: -2.7
- z-score [11]: -1.37
- z-score [12]: 1.97
- z-score [13]: -0.956
- z-score [14]: -1.28
- z-score [15]: -3.42
- z-score [16]: 0.665
- z-score [17]: -0.817 (inactive)
- z-score [18]: -1.1
- z-score [19]: -1.47
- z-score [20]: -0.678 (inactive)

Compound: [N-]=[N+]=Nc1ccccc1[C@H]1OC(c2ccc(OCCCO)cc2)=N[C@@]1(Cc1ccccc1)C(=O)O
- z-score [1]: 0.409 (inactive)
- composite z-score [2]: 0.346
- z-score [3]: 32 (active)
- z-score [4]: 27.2 (active)
- z-score [5]: 1.65 (inactive)
- z-score [6]: 7.43 (inactive)
- z-score [7]: -0.259
- z-score [8]: -0.0311 (inactive)
- z-score [9]: 1.5 (inactive)
- z-score [10]: 1.75
- z-score [11]: 1.98
- z-score [12]: 0.276
- z-score [13]: 0.73
- z-score [14]: -0.0876
- z-score [15]: -0.532
- z-score [16]: -0.107
- z-score [17]: 0.222 (inactive)
- z-score [18]: -0.0546
- z-score [19]: -1.2
- z-score [20]: -0.724 (inactive)

Compound: COCCn1c(C(=O)N2CCCC2)cc2c1C[C@H]1CN(C(=O)c3ccccc3)[C@@](Cc3ccc(F)cc3)(C(=O)OC)[C@@H]21
- z-score [1]: -1.33 (inactive)
- composite z-score [2]: 0.237
- z-score [3]: 1.15 (inactive)
- z-score [4]: 0.137 (inactive)
- z-score [5]: 2.62 (inactive)
- z-score [6]: 0.642 (inactive)
- z-score [7]: -0.0267
- z-score [8]: 0.236 (inactive)
- z-score [9]: 0.191 (inactive)
- z-score [10]: -4.43
- z-score [11]: -1.27
- z-score [12]: 0.25
- z-score [13]: -0.366
- z-score [14]: -1.21
- z-score [15]: -1.22
- z-score [16]: 0.584
- z-score [17]: -0.757 (inactive)
- z-score [18]: -0.37
- z-score [19]: -1.37
- z-score [20]: 0.409 (inactive)

Compound: C=CCN1C(=O)[C@]2(O[C@H](CCO)[C@@H]([Si](C)(C)c3ccc(OC)cc3)[C@@H]2C)c2cc(N3C(=O)c4cccc5cccc3c45)ccc21
- z-score [1]: 0.568 (inactive)
- composite z-score [2]: 0.178
- z-score [3]: 6.44 (inactive)
- z-score [4]: 4.41 (inactive)
- z-score [5]: 0.0626 (inactive)
- z-score [6]: 2.83 (inactive)
- z-score [7]: 1.03
- z-score [8]: 0.924 (inactive)
- z-score [9]: 0.4 (inactive)
- z-score [10]: 0.0361
- z-score [11]: -3.27
- z-score [12]: 0.105
- z-score [13]: -4.63
- z-score [14]: -2.63
- z-score [15]: -4.34
- z-score [16]: -2.32
- z-score [17]: 0.697 (inactive)
- z-score [18]: -0.955
- z-score [19]: -2.28
- z-score [20]: -5.26 (inactive)

Compound: COCCCNC(=O)[C@@]1(Cc2ccccc2N=[N+]=[N-])N=C(c2ccc(OCCCO)cc2)O[C@H]1c1ccccc1N=[N+]=[N-]
- z-score [1]: -0.439 (inactive)
- composite z-score [2]: 0.302
- z-score [3]: 28.8 (active)
- z-score [4]: 25.2 (active)
- z-score [5]: 2.41 (inactive)
- z-score [6]: 5.91 (inactive)
- z-score [7]: 0.621
- z-score [8]: -2.05 (inactive)
- z-score [9]: 0.518 (inactive)
- z-score [10]: -2.22
- z-score [11]: -1.84
- z-score [12]: 0.954
- z-score [13]: -1.37
- z-score [14]: -1.88
- z-score [15]: -3.69
- z-score [16]: 1.77
- z-score [17]: 0.221 (inactive)
- z-score [18]: -1.22
- z-score [19]: -2.03
- z-score [20]: -1.76 (inactive)

Compound: CN1C(=O)C2C=CC(C(O)C3CC=CCC3)N(NC(=O)OC(C)(C)C)C2C1=O (stereo not given)
- z-score [1]: -1.49 (inactive)
- composite z-score [2]: -0.168
- z-score [3]: 0.23 (inactive)
- z-score [4]: 0.737 (inactive)
- z-score [5]: -0.138 (inactive)
- z-score [6]: 0.312 (inactive)
- z-score [7]: -1.01
- z-score [8]: -0.92 (inactive)
- z-score [9]: -0.861 (inactive)
- z-score [10]: -0.716
- z-score [11]: 0.414
- z-score [12]: -0.61
- z-score [13]: -0.622
- z-score [14]: -0.0764
- z-score [15]: -0.291
- z-score [16]: -1.58
- z-score [17]: -0.493 (inactive)
- z-score [18]: 0.295
- z-score [19]: -0.121
- z-score [20]: -0.111 (inactive)

Compound: CCCCCC1=C2CNC(CCC)(C(=O)OC)C=C2C(C)C1=O (stereo not given)
- z-score [1]: -1.11 (inactive)
- composite z-score [2]: 0.358
- z-score [3]: 2.2 (inactive)
- z-score [4]: 0.0123 (inactive)
- z-score [5]: 0.807 (inactive)
- z-score [6]: 0.493 (inactive)
- z-score [7]: -0.39
- z-score [8]: 0.0917 (inactive)
- z-score [9]: -1.52 (inactive)
- z-score [10]: -3.63
- z-score [11]: -1.22
- z-score [12]: -0.388
- z-score [13]: 0.62
- z-score [14]: 0.0829
- z-score [15]: -0.282
- z-score [16]: -0.24
- z-score [17]: -0.283 (inactive)
- z-score [18]: -0.18
- z-score [19]: -1.13
- z-score [20]: -0.606 (inactive)

Compound: CCOc1cc(C(O)C2C=CC3C(=O)N(c4ccccc4)C(=O)C3N2Nc2ccccc2)ccc1O (stereo not given)
- z-score [1]: -0.39 (inactive)
- composite z-score [2]: -0.103
- z-score [3]: 6.39 (inactive)
- z-score [4]: 1.31 (inactive)
- z-score [5]: -0.343 (inactive)
- z-score [6]: 0.949 (inactive)
- z-score [7]: -0.883
- z-score [8]: -1.19 (inactive)
- z-score [9]: -1.37 (inactive)
- z-score [10]: -2.34
- z-score [11]: -0.0398
- z-score [12]: -1.24
- z-score [13]: 0.992
- z-score [14]: -3.04
- z-score [15]: 0.461
- z-score [16]: -1.32
- z-score [17]: -2.33 (inactive)
- z-score [18]: 0.279
- z-score [19]: -0.817
- z-score [20]: 0.314 (inactive)
